The text below walks through data of PubChem BioAssay (NCATS).

The target of test [1] is Cytochrome P450 3A7 (Homo sapiens) (UniProt P24462). As to the kind of experiment: Cytochrome P450 family 3 subfamily A member 7 (CYP3A7) small molecule antagonists: luciferase biochemical qHTS assay (AID 1963596). For activity change, negative = inhibition: % is set by controls: 0 for no effect and ±100 for the full control effect. Note: nearly all actives have a fitted effect of over 40% in size. The essentials:
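Enzyme-substrate mix + cpd (DMSO), 10 min RT; + NADPH regen system, 1 h RT; + luciferin detection reagent, 20 min RT; luminescence read. Proluciferin substrate, P450-Glo format, 1536-well qHTS.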
(qHTS replaces the single test concentration by a dilution series.)

Test [2] in a line: Viability qHTS for spleen associated tyrosine kinase inhibitor (SYKi) drug resistant MV4-11 cells (AID 1963824). Note: nearly all actives have a fitted effect of over 35% in size. The essentials: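 SYK inhibitor-resistant MV4-11 AML cells, 500 per well, added to predispensed compounds and incubated 72 hr at 37 C, 5% CO2. Viability measured by CellTiter-Glo luminescence after 10 min at room temperature.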
Test [3] in a line: Quantitative highthroughput screen to assess conditional lethalithy of NOMO1 cells grown in RPMI1640 with untreated serum (RPMI+s) (AID 1963876).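 For Viability: 100% = DMSO wells and 0% = empty wells without cells.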 Note: nearly all actives have a fitted effect of over 35% in size. An outline of the steps: (§1)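 Each medium arm—HPLM with 10% dialyzed FBS, or RPMI1640 with 5 mM glucose and 10% untreated or dialyzed FBS—was screened against an 11-point, 3-fold compound titration for 48 h at 37 °C, with CellTiter-Glo luminescence as endpoint.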

Test [4] is described as follows: Quantitative highthroughput screen to assess conditional lethalithy of NOMO1 cells grown in RPMI1640 with dialyzed fetal bovine serum (RPMI+ds) (AID 1963877).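 For Viability: series mostly up to about 46 µM; 100% = DMSO control wells and 0% = empty wells.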 Note: nearly all actives have a fitted effect of over 30% in size. The essentials:
as §1

Test [5] can be described thus: Quantitative highthroughput screen to assess conditional lethalithy of NOMO1 cells grown in Human Plasma-Like Medium with dialyzed fetal bovine serum (HPLM+ds) (AID 1963878).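 For Viability: 100% = DMSO wells and 0% = empty wells on each plate.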 Note: nearly all actives have a fitted effect of over 35% in size. An outline of the steps:
as §1

The nature of test [6]: Quantitative highthroughput screen to assess conditional lethalithy of P12 Ichikawa cells grown in RPMI1640 with dialyzed fetal bovine serum (RPMI+ds) (AID 1963880).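 For Viability: 100% = DMSO wells and 0% = empty wells on each plate.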 Note: nearly all actives have a fitted effect of over 35% in size. The note with it: Potency: P12-Ichikawa viability. The essentials:
as §1

Test [7] can be described thus: Quantitative highthroughput screen to assess conditional lethalithy of SEM cells grown in Human Plasma-Like Medium with dialyzed fetal bovine serum (HPLM+ds) (AID 1963882). For Viability: series mostly up to about 46 µM. Note: nearly all actives have a fitted effect of over 35% in size. The essentials:
as §1

Test [8] can be described thus: Quantitative highthroughput screen to assess conditional lethalithy of SEM cells grown in RPMI1640 with unreated serum (RPMI+s) (AID 1963883).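 For Viability: 100% = DMSO wells and 0% = empty wells without cells.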 Note: nearly all actives have a fitted effect of over 35% in size. The essentials:
as §1

Test [9] can be described thus: Quantitative highthroughput screen to assess conditional lethalithy of SEM cells grown in RPMI1640 with dialyzed fetal bovine serum (RPMI+ds) (AID 1963884).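 For Viability: series mostly up to about 46 µM; 100% = DMSO control wells and 0% = empty wells without cells.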 Note: nearly all actives have a fitted effect of over 35% in size. An outline of the steps:
as §1

The nature of test [10]: Cellular viability qHTS for adrenocortical cancer (ACC) cell line SW-13 (AID 1963989).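 For activity (max response): cells grown in serum-free medium with ITS supplement; % is set by controls: 0 for no effect and ±100 for the full control effect.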 Note: nearly all actives have a fitted effect of over 65% in size. The note with it: SW-13 ACC cells viability, CellTiter-Glo, 48 h; activity (max response): hits give low values. The essentials: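 SW-13 cells in ITS-supplemented serum-free DMEM were plated overnight, then exposed for 48 h at 37C to compound titrations (up to 46 uM final). Viability was read by CellTiter-Glo luminescence; four-parameter logistic fits gave IC50 and efficacy.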

Test [11] in a line: Cellular viability qHTS for adrenocortical cancer (ACC) cell line NCI-H295R (AID 1963990).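 For activity change, negative = viability loss: 0% = DMSO only wells and -100% = full killing with cytotoxic reference compound.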 Note: nearly all actives have a fitted effect of over 60% in size. An outline of the steps: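 Luminescent ATP read-out (CellTiter-Glo, 20 min RT) after 48 h drug exposure of NCI-H295R cells; a titration up to 46 uM final. Data normalized to doxorubicin (100% inhibition) and DMSO (0%); 4-parameter fit gives IC50, max response.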
A short description of test [12]: Quantitative highthroughput screen to assess conditional lethalithy of P12 Ichikawa cells grown in Human Plasma-Like Medium with dialyzed fetal bovine serum (HPLM+ds) (AID 1963879). For Viability: series mostly up to about 46 µM. Note: nearly all actives have a fitted effect of over 35% in size. The note with it: Potency: viability. An outline of the steps:
as §1

The nature of test [13]: Quantitative highthroughput screen to assess conditional lethalithy of P12 Ichikawa cells grown in RPMI1640 with untreated serum (RPMI+s) (AID 1963881).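 For Viability: series mostly up to about 46 µM; 100% = DMSO wells and 0% = empty wells without cells.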 Note: nearly all actives have a fitted effect of over 35% in size. The note with it: Potency: viability. The essentials: as §1

Where “and” joins values, the source holds several entries; their conditions need not be identical. Equal entries are not always repeated. Records with an inconclusive call do not appear. A number with no mark means an inactive call. Calls of active or inactive are those of the source. Calls come from the whole dose curve; as a rule, active = well fitted curve in the direction sought with a large enough effect; inconclusive = small, poorly fitted or top-dose-only effect, or another doubt; inactive = no such curve, though single readings can be large; an effect the other way counts as inactive or inconclusive.
Potency is the fitted concentration of half-maximal effect.

Chain of Cytochrome P450 3A7 (Homo sapiens) (P24462 whole entry, looked up): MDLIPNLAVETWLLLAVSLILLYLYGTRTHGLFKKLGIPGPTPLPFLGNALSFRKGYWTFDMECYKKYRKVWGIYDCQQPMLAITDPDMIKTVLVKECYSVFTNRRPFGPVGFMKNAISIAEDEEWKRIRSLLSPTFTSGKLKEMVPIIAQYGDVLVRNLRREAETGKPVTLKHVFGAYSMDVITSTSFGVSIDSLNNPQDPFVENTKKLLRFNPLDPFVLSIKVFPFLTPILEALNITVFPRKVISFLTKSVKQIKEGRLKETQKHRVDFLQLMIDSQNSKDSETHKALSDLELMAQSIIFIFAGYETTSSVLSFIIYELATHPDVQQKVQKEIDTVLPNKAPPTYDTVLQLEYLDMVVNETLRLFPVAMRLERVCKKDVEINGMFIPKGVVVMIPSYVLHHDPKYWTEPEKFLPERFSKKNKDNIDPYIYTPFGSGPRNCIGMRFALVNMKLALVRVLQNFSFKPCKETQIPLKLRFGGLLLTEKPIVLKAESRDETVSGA

For the compound `Cc1onc(-c2ccccc2)c1C(=O)N1CCN(c2ccc([N+](=O)[O-])cc2Cl)CC1`, in [1], the Potency result is “inactive”. Further, the Potency in test [2] is 13 µM (active).

As for `NC(=O)c1ccccc1O`, the Potency entry in test [1] and in test [2] was “inactive” in each case.

With `O=C(O)c1cccnc1`, the Potency result in test [1], in test [2] and in test [11] was “inactive” in each case. In addition, the Potency in test [3] is 8.33 µM (active); in [4] it was 5.26 µM (active); in test [5] it was 3.72 µM (active); in [6], 10.5 µM (active); in test [7], 1.18 µM (active); in test [8] it was 2.96 µM (active). Further, the Potency in test [9] is 2.96 µM (active). Moreover, in [10], the activity (max response) is -4.23% and 5.29%.

Regarding `Cc1cc2sc(NC(=O)Cc3ccccc3)nc2cc1Cl`, the Potency result in [1] and in [2] was “inactive” throughout.

`CCN(CC)CCCC(C)Nc1nc(C)cc(Nc2ccc3nc(C)cc(N)c3c2)n1` (centres undefined): the Potency result in test [1], in [3], in test [4], in test [5], in [12] and in [6] was “inactive” throughout. The Potency result in [13], in test [7], in test [8], in [9] and in [11] was “inactive” in each case. The Potency in test [2] was 16.6 µM (active).

Regarding `COc1ccccc1OC(=O)Oc1ccccc1OC`, the Potency result in [1] was “inactive”. Further, in [2], the Potency was 5.96 µM (active). Further, the activity (max response) in test [10] was 1.52%.

`NC[C@H]1O[C@H](O[C@H]2[C@H](O[C@@H]3O[C@H](CO)[C@@H](O)[C@H]3O)C(O)[C@H](N)C[C@@H]2N)[C@H](N)[C@@H](O)[C@@H]1O` (some centres undefined): in [1], the activity change, negative = inhibition was 16.1% [at 11.5 µM]. In addition, the viability, % of control in test [2] was 95.3% [at 9.25 µM]. The activity (max response) in test [10] is 8.3%. In addition, the activity change, negative = viability loss in [11] was 0.419% [at 9.17 µM].

As for `c1ccc2c(CC3=NCCN3)cccc2c1`, the Potency entry in [1] and in test [11] was “inactive” each time. In addition, the Potency in [2] was 11.9 µM (active). In addition, the activity (max response) in test [10] is 1.1%.

Turning to `O=C(O)c1cc(-c2ccccc2)nc2ccccc12`, the Potency entry in test [1], in [2] and in test [11] was “inactive” each time. Moreover, the activity (max response) in test [10] is 10.7%.

For the compound `O=C(O)CNC(=O)c1ccccc1`, the Potency result in [1] and in test [2] was “inactive” in each case. In addition, the activity (max response) in test [10] is 6.31%.

`CCNC(=O)Nc1ccc2ncc(Nc3ccc(C)cc3)nc2n1`: the Potency entry in test [1], in test [2] and in test [13] was “inactive” throughout.

For the compound `N=C(N)c1ccc2cc(OC(=O)c3ccc(N=C(N)N)cc3)ccc2c1`, the Potency entry in test [1], in test [12], in [7] and in test [8] was “inactive” each time. Moreover, in test [2], the Potency was 18.6 µM (active). In addition, in test [10], the activity (max response) is -32.1%.

As for `CC[N+](CC)(CC(=O)Nc1c(C)cccc1C)Cc1ccccc1`, the Potency entry in test [1], in test [2] and in test [11] was “inactive” each time. Also, in test [10], the activity (max response) was 1.59%.

As to `CCCCCCCC(=O)[O-].CCCCCCCC(=O)[O-].[Zn+2]`, the Potency result in test [1] and in test [2] was “inactive” in each case. Besides, in test [10], the activity (max response) is 2.96%.

`CCCCNC(=O)NS(=O)(=O)c1ccc(N)cc1`: the Potency entry in test [1] was “inactive”. Moreover, the Potency in [2] is 2.11 µM (active). Moreover, the activity (max response) in test [10] is 0.545%.

Regarding `CN1CCN(c2ccc(OC(F)(F)F)c(Nc3ncc4c(n3)-c3c(c(C(N)=O)nn3CCO)CC4)c2)CC1`, the Potency result in test [1] is “inactive”. In addition, the Potency in test [2] is 20.6 nM (active) and 46.8 nM (active); in test [10], 100 nM (active).

Turning to `CCN(CC)C(=O)c1ccc(O)c(OC)c1`, the Potency entry in test [1] and in [2] was “inactive” throughout. The activity (max response) in test [10] is 3.37%.

Regarding `CNC(=O)Oc1ccc2c(c1)[C@]1(C)CCN(C)[C@@H]1N2C`, the Potency entry in [1], in test [2] and in test [11] was “inactive” throughout. Further, the activity (max response) in [10] was 16.2%.

As for `Nc1ncn([C@H]2C[C@H](O)[C@@H](CO)O2)c(=O)n1`, the Potency entry in [1] and in [11] was “inactive” in each case. The Potency in test [2] is 4.68 µM (active); in [7], 2.96 µM (active); in test [8], 2.64 µM (active). The activity (max response) in test [10] was -13% and -6.12%.

With `CN[C@@H](C)C(=O)N[C@H](C(=O)N1CCC[C@H]1c1nc(C(=O)c2ccc(F)cc2)cs1)C1CCCCC1`, the Potency was 14.1 µM (active) in test [1] and 1.05 µM (active) in test [2]. The activity (max response) in test [10] was -7.41%. In test [11], the Potency result is “inactive”.

For the compound `Cc1c(F)cc2c(=O)c(C(=O)O)cn3c2c1CCC3C` (centres undefined), the Potency entry in test [1], in test [2] and in test [11] was “inactive” in each case. Further, in test [10], the activity (max response) was -2.48%.

`CCCCc1ccc2nc(NC(=O)OC)[nH]c2c1`: in test [1], the Potency entry was “inactive”. The Potency is 0.118 µM (active) in test [2]; 0.0935 µM (active) in test [12]; 0.0833 µM (active) in [13]; 0.059 µM (active) in [8]; 0.0418 µM (active) in [9]; 51.7 nM (active) and 282 nM (active) in [10]. Moreover, in test [11], the Potency was 103 nM (active) and 224 nM (active).

Consider `CCCOC(=O)c1ccccc1`, for which the Potency entry in [1], in test [2] and in [11] was “inactive” in each case. The activity (max response) in test [10] was 11.8%.

Turning to `CCN(CC)CCNC(=O)c1ccc(NC(C)=O)cc1`, the Potency entry in test [1], in [2] and in [11] was “inactive” each time. Further, the activity (max response) in test [10] is -7.72%.

`CC(=O)NS(=O)(=O)c1ccc(N)cc1`: the Potency entry in test [1] and in test [2] was “inactive” each time. Moreover, the activity (max response) in test [10] is 4.13%.

As to `O=C(O)[C@@H](O)[C@H](O)[C@H](O)[C@@H](O)C(=O)O`, the Potency entry in [1] and in test [2] was “inactive” throughout. The activity (max response) in test [10] was 9.05%.

For the compound `CC(=O)OCC(=O)[C@@]12N=C(C)O[C@@H]1C[C@H]1[C@@H]3CCC4=CC(=O)C=C[C@]4(C)[C@H]3[C@@H](O)C[C@@]12C`, the Potency result in test [1] and in [2] was “inactive” in each case. The activity (max response) in test [10] is 11.7% and 0.528%.

Take `CN1CCN(N)CC1`: the Potency result in test [1] and in [2] was “inactive” each time. The activity (max response) in [10] is -3.26%.

As to `O=C(N[C@H]1CCC[C@H](CO)C1)C1CCN(c2nc3cc(Cl)c(-c4ccc(Cl)cc4)cc3o2)CC1`, the Potency result in test [1] was “inactive”. Besides, the Potency in [2] was 16.6 µM (active); in test [11], 12.6 µM (active). The activity (max response) in test [10] was -10.9%.

In the case of `O=C1c2c(O)cccc2Cc2cccc(O)c21`, the Potency result in test [1], in [2] and in [11] was “inactive” throughout. For the same compound, the activity (max response) in test [10] is 5.31%.

As for `CCCCCCCC(=O)OCC(O)CO` (centres undefined), the Potency entry in [1] and in test [2] was “inactive” throughout. Moreover, in test [10], the activity (max response) is -7.07%.
